Results as given in PubChem BioAssay AID1822 (The Scripps Research Institute Molecular Screening Center, 2009).
Screen size: about 290,000 compounds; about 3,500 (1.2%) were called active.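 The calls were made as follows: active = inhibition above the campaign mean inhibition over all tested compounds plus 3 SD (cut at about 28% in these data); inactive = the rest.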 Many of the other results were omitted from the sample, so actives are more common in it than they were.

The compounds below were run on M18 aspartyl aminopeptidase (Plasmodium falciparum 3D7) (assay: PfM18AAP inhibitors, malaria aminopeptidase, primary screen, biochemical, QFRET, recombinant enzyme (AID 1822;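 also: 0% = plate median of test compound wells and 100% = 2 mM ZnCl2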)). Details: H-Glu-NHMec fluorogenic cleavage, at 7.35 µM, active compounds read high.

SMILES | inhibition
O=c1c2ccccc2[nH]c(=S)n1CCN1CCC(=C(c2ccc(F)cc2)c2ccc(F)cc2)CC1 | -3.53% (inactive)
Cc1nc2ccc(S(=O)(=O)NCC(=O)NCCN3CCCCC3C)cc2s1 (stereo not drawn) | -0.01% (inactive)
O=c1c2ccccc2nc(N/N=C/c2ccccc2)n1O | 3.06% (inactive)
Cc1ccc(/C=N/NC(=O)CSc2ccccn2)o1 | 5.97% (inactive)
COc1ccc(-c2cn(-c3ccc(OC)cc3)c(=S)[nH]2)cc1 | 24.3% (inactive)
O=C(Nc1ccccc1)Nc1ccc(C(F)(F)F)cn1 | -2.42% (inactive)
S=c1[nH]nc(-c2ccco2)n1/N=C/c1ccc(Br)s1 | 28% (active)
CCc1cc(=O)oc2c(C)c(OCC(=O)NCCN3CCOCC3)ccc12 | -0.48% (inactive)
COc1cccc(/C=N/Nc2ncc(C(F)(F)F)cc2Cl)c1O | 12.8% (inactive)
Cc1ccccc1Nc1nnc(SCC(=O)c2cc3ccccc3o2)s1 | 28.2% (active)
Cc1ccc(S(=O)(=O)NNC(=O)/C=C/c2cccc(F)c2)cc1 | 12.8% (inactive)
COc1ccccc1NC(=O)CCC(=O)N1CC(C)Oc2ccc(C)cc21 (stereo not drawn) | -4.62% (inactive)
COc1ccc(CNC(=O)CN(C(=O)c2csnn2)c2cnc3ccccc3c2)cc1 | 3.77% (inactive)
COc1cccc2cc(C(=O)N(C)C)c(=O)oc12 | -12.7% (inactive)
CC(C)NC(=O)C(=O)N/N=C/c1ccco1 | -9.66% (inactive)
Cc1ccccc1CN1CCC(C(=O)Nc2ccc(Oc3cccnc3)cc2)CC1 | 0.98% (inactive)
Cc1ccc(Cl)cc1-c1ccc(/C=N/n2cnnc2)o1 | 32.8% (active)
CCc1ccc(C(=O)COC(=O)c2ccco2)cc1 | 1.62% (inactive)
O=C(O)c1ccccc1-c1ccccc1C(=O)Nc1ccccc1Br | -9.93% (inactive)
CC1Cc2cc(/C(O)=C3\C(=O)C(=O)N(Cc4cccnc4)C3c3ccccc3F)ccc2O1 (stereo not drawn) | 7.22% (inactive)
CC(C)(C)c1ccc(C(=O)N2CCC(C(=O)N3CCCCC3)CC2)cc1 | -4.18% (inactive)

SMILES | inhibition
O=c1[nH]n(-c2ccc([N+](=O)[O-])cc2)c(=O)c2ccccc12 | 34.9% (active)
COCCCNC(=O)C1CC(=O)N(CCc2ccc(F)cc2)C1 (stereo not drawn) | 2.65% (inactive)
CC(C)=CCN1CCN(CCCc2ccccc2)CC1CCO (stereo not drawn) | -4.62% (inactive)
Cc1ccc(-n2c(C)nnc2SCC(=O)NC2CC2)cc1 | 6.7% (inactive)
CCOC(=O)c1ccc(NC(=S)N2CCN(c3ccccn3)CC2)cc1 | 0.52% (inactive)
COc1ccc(OC)c(/C(C)=N\NC(=O)c2cc3cc(Cl)ccc3n2C)c1 | 3.86% (inactive)
Cc1nc([N+](=O)[O-])nn1C12CC3CC(CC(Br)(C3)C1)C2 | 13.9% (inactive)
COc1ccc(/C(O)=C2\C(=O)C(=O)N(Cc3ccco3)C2c2ccc(OC)cc2OC)cc1 (stereo not drawn) | 8.22% (inactive)
CN(CC(=O)NCCN1CCOCC1)S(=O)(=O)c1ccc(F)cc1 | -0.36% (inactive)
O=C(O)C1CCC(CNS(=O)(=O)c2ccc(Br)cc2)CC1 (stereo not drawn) | -15.2% (inactive)
CCOc1cccc(/C=N/N2C(=O)CSC2=S)c1O | 38.7% (active)
N#Cc1ccc(CSc2ncccn2)cc1 | 0.4% (inactive)
CC1=CC(C)(C)N(C(=O)CSc2nnc(-c3ccccc3)o2)c2ccc(C)cc21 | 1.48% (inactive)
COc1ccc(CCNC(=O)c2ccc(CS(=O)(=O)c3ccc(Br)cc3)o2)cc1OC | -0.17% (inactive)
O=C(CNC(=O)C1COc2ccccc2O1)N/N=C/c1cc(Br)c(O)c(Br)c1 (stereo not drawn) | 10.4% (inactive)
CC(C)c1ccc(S(=O)(=O)NC2CCCC2)cc1 | -8.03% (inactive)
Cc1cccc(OCC(=O)NC2CC(C)(C)NC(C)(C)C2)c1 | 7.98% (inactive)
O=C(CN1CCN(S(=O)(=O)c2cc(Cl)ccc2Cl)CC1)c1ccc(O)c(O)c1 | 71.5% (active)
CC1C/C(=N/NC(=O)c2cccs2)CC(C)(C)C1 (stereo not drawn) | -19.4% (inactive)
CN(C)[C@@H]1C(=O)C(C(N)=O)=C(O)[C@@]2(O)C(=O)C3=C(O)c4c(O)ccc(Cl)c4[C@@H](O)[C@H]3C[C@@H]12 | 37% (active)
O=C(c1ccc(Cl)c(S(=O)(=O)N2CCCCC2)c1)N1CCCCCC1 | -4.84% (inactive)

SMILES | inhibition
O=C(O)C1CCN(c2ccc([N+](=O)[O-])cc2[N+](=O)[O-])CC1 | -4.27% (inactive)
O=C(Nc1cccc([N+](=O)[O-])c1)Nc1ccc(Cl)cn1 | -7.59% (inactive)
CCN(CC)S(=O)(=O)c1cc([N+](=O)[O-])ccc1NNC(=O)Nc1ccccc1 | 48.1% (active)
CC(=O)Nc1cccc(C(=O)OCN2C(=O)c3ccccc3C2=O)c1 | 1.1% (inactive)
Oc1c(Cl)cc(Cl)cc1/C=N/c1ncn[nH]1 | 45.4% (active)
Cc1onc(C(=O)NN)c1-c1csc(COc2ccccc2)n1 | -8.62% (inactive)
O=S(=O)(Nc1ccccc1Br)c1cccs1 | -3.63% (inactive)
Oc1ccc(-c2onc3ccc(Cl)cc23)cc1 | 1.68% (inactive)
Cc1ccc2c(c1)c1ncnc(N3CCc4ccccc4C3)c1n2C | -0.51% (inactive)
COc1cccc2cc(C(=O)NCc3ccc(C)cc3)c(=N)oc12 | 3.31% (inactive)
COc1cccc(N(C(=O)CNC(=O)c2ccco2)C(C(=O)NC2CCCCC2)c2cccnc2)c1 (stereo not drawn) | 9.7% (inactive)
COc1cccc(C(=O)Nc2nnc(S(=O)(=O)N3CCOCC3)s2)c1 | 1.13% (inactive)
O=C(Nc1sc2c(c1C(=O)O)CCC2)c1ccccc1F | -1.52% (inactive)
COc1ccc(OC)c(Nc2nc(-c3ccc(O)c(O)c3)cs2)c1 | 56.5% (active)
O=S(=O)(c1ccc(Cl)cc1)c1nc(-c2ccccc2F)oc1NCCN1CCOCC1 | 1.96% (inactive)
Cc1ccnc(-n2sc3ccccc3c2=O)n1 | 42% (active)
O=C(c1cccc(-n2cccc2)c1)N1CCN(S(=O)(=O)c2ccc(F)cc2)CC1 | 14.4% (inactive)
O=C(OCC1O[C@@H](OC(=O)c2cc(O)c(O)c(O)c2)[C@@H](OC(=O)c2cc(O)c(O)c(O)c2)[C@@H](OC(=O)c2cc(O)c(O)c(O)c2)[C@@H]1OC(=O)c1cc(O)c(O)c(O)c1)c1cc(O)c(O)c(O)c1 (stereo partly drawn) | 41.3% (active)
O=C(CCC1CCN(C(=O)c2cccc(Cl)c2F)CC1)Nc1ccccc1 | 4.45% (inactive)
NC(=O)c1c(NC(=O)CSc2nnc(-c3ccco3)n2N)sc2c1CCCC2 | 34.4% (active)
COc1ccc(N2CCN(C(=O)CN3C(=O)COc4ccccc43)CC2)cc1 | -6.46% (inactive)
